Source: the supplement of paper PMC10105736

Assays:
Assay in all cases: MAPPIT interaction score (arbitrary units); higher = stronger binary interaction signal, active = hit call of the paper;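 active = MAPPIT score above the 99th percentile of random reference set scores in the same batch; inactive = at or below it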
[1] = biological target: CG12963; details: MAPPIT configuration: N-N; pair source set: Curagen_high_conf
[2] = biological target: CG12470; details: MAPPIT configuration: N-N; pair source set: Curagen_low_conf
[3] = biological target: Eb1; details: MAPPIT configuration: N-N; pair source set: screen_1
[4] = biological target: SmydA-3; details: MAPPIT configuration: N-N; pair source set: screen_2
[5] = biological target: Sply; details: MAPPIT configuration: N-N; pair source set: Finley_Y2H
[6] = biological target: ben; details: MAPPIT configuration: N-N; pair source set: screen_2
[7] = biological target: hb; details: MAPPIT configuration: N-N; pair source set: screen_1
[8] = biological target: promL; details: MAPPIT configuration: N-N; pair source set: screen_2
[9] = biological target: pzg; details: MAPPIT configuration: N-N; pair source set: Curagen_high_conf
[10] = biological target: spin; details: MAPPIT configuration: N-N; pair source set: screen_1
[11] = biological target: CG12607; details: MAPPIT configuration: N-N; pair source set: Curagen_high_conf
[12] = biological target: CG17612; details: MAPPIT configuration: N-C; pair source set: screen_4
[13] = biological target: CG30195; details: MAPPIT configuration: N-N; pair source set: DPIM
[14] = biological target: Cp190; details: MAPPIT configuration: N-C; pair source set: Lit-BM-16
[15] = biological target: Cpr72Ea; details: MAPPIT configuration: N-N; pair source set: Lit-BS-16
[16] = biological target: Trl; details: MAPPIT configuration: N-N; pair source set: Finley_Y2H
[17] = biological target: Ubc6
[18] = biological target: Zasp52; details: MAPPIT configuration: N-N
[19] = biological target: fl(2)d; details: MAPPIT configuration: N-N; pair source set: screen_2
[20] = biological target: su(Hw); details: pair source set: Lit-BM-16

Measured: MAPPIT interaction score
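Also: HEK293T cells with Epo stimulation, STAT-responsive firefly luciferase reporter, fold induction versus unstimulated cells divided by the larger fold induction of two negative controls lacking either bait or prey.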

B1: csw (protein)
chain: MSSRRWFHPTISGIEAEKLLQEQGFDGSFLARLSSSNPGAFTLSVRRGNEVTHIKIQNNGDFFDLYGGEKFATLPELVQYYMENGELKEKNGQAIELKQPLICAEPTTERWFHGNLSGKEAEKLILERGKNGSFLVRESQSKPGDFVLSVRTDDKVTHVMIRWQDKKYDVGGGESFGTLSELIDHYKRNPMVETCGTVVHLRQPFNATRITAAGINARVEQLVKGGFWEEFESLQQDSRDTFSRNEGYKQENRLKNRYRNILPYDHTRVKLLDVEHSVAGAEYINANYIRLPTDGDLYNMSSSSESLNSSVPSCPACTAAQTQRNCSNCQLQNKTCVQCAVKSAILPYSNCATCSRKSDSLSKHKRSESSASSSPSSGSGSGPGSSGTSGVSSVNGPGTPTNLTSGTAGCLVGLLKRHSNDSSGAVSISMAEREREREREMFKTYIATQGCLLTQQVNTVTDFWNMVWQENTRVIVMTTKEYERGKEKCARYWPDEGRSEQFGHARIQCVSENSTSDYTLREFLVSWRDQPARRIFHYHFQVWPDHGVPADPGCVLNFLQDVNTRQSHLAQAGEKPGPICVHCSAGIGRTGTFIVIDMILDQIVRNGLDTEIDIQRTIQMVRSQRSGLVQTEAQYKFVYYAVQHYIQTLIARKRAEEQSLQVGREYTNIKYTGEIGNDSQRSPLPPAISSISLVPSKTPLTPTSADLGTGMGLSMGVGMGVGNKHASKQQPPLPVVNCNNNNNGIGNSGCSNGGGSSTTSSSNGSSNGNINALLGGIGLGLGGNMRKSNFYSDSLKQQQQREEQAPAGAGKMQQPAPPLRPRPGILKLLTSPVIFQQNSKTFPKT
inactive: [1] -0.144

B2: sinah (protein)
chain: MSVRNSRPQLSWPERVSPQRTIDTPTASGEMLTRRQSAPALVVPPEETTHVVVVKRQSPDAAAAGELVPSRRKDSVAVQSGIVATGPLDTTRSGARDDFLMALLECPVCFGYIMPPIMQCPRGHLICSTCRSKLTICPVCRVFMTNIRSLAMEKVASKLIFPCKHSHFGCRARLSYAEKTKHEEDCECRPYFCPYPDDKCSWQGPLRDVYQHLMSSHENVITMEGNDIIFLATNVNLEGALDWTMVQSCHGRHFLLSLEKINLGEDCQQYFTACRMIGSMKDAAEFVYNISLEAYNRTLRWQSKPRSIRENFSSFTNADFLVLNKHTVELFSEDGNLALNVVIRKVEERTN
inactive: [3] -0.0985 | [4] 0.15 | [5] 1.41 | [6] 1.2 | [7] -0.281 | [8] 0.506 | [9] -1 | [10] 0.564
active: [2] 2.95

B3: mod(mdg4) (protein)
chain: MADDEQFSLCWNNFNTNLSAGFHESLCRGDLVDVSLAAEGQIVKAHRLVLSVCSPFFRKMFTQMPSNTHAIVFLNNVSHSALKDLIQFMYCGEVNVKQDALPAFISTAESLQIKGLTDNDPAPQPPQESSPPPAAPHVQQQQIPAQRVQRQQPRASARYKIETVDDGLGDEKQSTTQIVIQTTAAPQATIVQQQQPQQAAQQIQSQQLQTGTTTTATLVSTNKRSAQRSSLTPASSSAGVKRSKTSTSANVMDPLDSTTETGATTTAQLVPQQITVQTSVVSAAEAKLHQQSPQQVRQEEAEYIDLPMELPTKSEPDYSEDHGDAAGDAEGTYVEDDTYGDMRYDDSYFTENEDAGNQTAANTSGGGVTATTSKAVVKQQSQNYSESSFVDTSGDQGNTEAQAATSASATKIPPRKRGRPKTKVEDQTPKPKLLEKLQAATLNEEASEPAVYASTTKGGVKLIFNGHLFKFSFRKADYSVFQCCYREHGEECKVRVVCDQKRVFPYEGEHVHFMQASDKSCLPSQFMPGESGVISSLSPSKELLMKNTTKLEEADDKEDEDFEEFEIQEIDEIELDEPEKTPAKEEEVDPNDFREKIKRRLQKALQNKKK
active: [12] 4.86 | [13] 2.59 | [17]; MAPPIT configuration: N-C, pair source set: screen_3 3.96 | [17]; MAPPIT configuration: N-N, pair source set: screen_2 5.53
inactive: [11] 0.232 | [14] 1.09 | [15] -2.84 | [16] -0.456 | [18]; pair source set: Curagen_low_conf 0.192 | [18]; pair source set: Lit-BS-16 -0.533 | [19] -0.311 | [20]; MAPPIT configuration: N-C 0.885 | [20]; MAPPIT configuration: N-N 0.105
